Here are results for 21 molecules from PubChem BioAssay AID1053118 (Broad Institute, 2014).

Measured potencies and affinities stand elsewhere. Active and inactive are the calls of the source.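 How the source made its calls: active means fitted half-maximal concentration for ATP signal loss at most twice the top valid dose; inconclusive means flat curve between -70 and -30%, or an invalid fit; inactive means flat within ±30%, wrong direction, or potency past limit.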

The experiment can be described thus: HepG2 cell cytotoxicity, dose response, cytotoxicity control, cherry-picks, set 5 (AID 1053118). The note with it: HepG2 viability, ATP luminescence, 72 h; series mostly up to 26 µM.
As to `C[C@@H]1CN([C@H](C)CO)C(=O)c2cccc(NC(=O)Nc3ccc(C(F)(F)F)cc3)c2O[C@H]1CN(C)C(=O)Nc1cccc2ccccc12`, the outcome was inactive.
In the case of `CN1c2ccc(-c3ccccc3)cc2[C@@H]2[C@@H](CCN2C(=O)CN2CCOCC2)[C@@H]1CO` it was “inactive”; in that of `N#C[C@H]1[C@H](c2ccccc2C2=CCCCC2)[C@H](CO)N1S(=O)(=O)c1ccccc1`, “inactive”; in that of `C[C@H](CO)N1C[C@H](C)[C@H](CN(C)C(=O)c2cccc(F)c2)Oc2ncc(-c3ccccc3)cc2C1=O`, “inactive”.
Next, `C[C@H](CO)N1C[C@H](C)[C@@H](CN(C)Cc2ccccc2)Oc2ncc(-c3ccccc3)cc2C1=O`: “inactive”.
Next, `C[C@H]1CN([C@@H](C)CO)C(=O)c2cc(-c3ccccc3)cnc2O[C@@H]1CN(C)Cc1ccccc1`: “inactive”.
For the molecule `CN(C)C(=O)c1ccc(-c2ccc3c(c2)[C@H]2[C@H](CCN2C(=O)c2ccc(F)cc2)[C@@H](CO)N3C)cc1`, the outcome was inactive.
`COC(=O)C[C@H]1CC[C@H]2[C@@H](COc3ccc(NC(=O)Cc4cccs4)cc3C(=O)N2C)O1`: the result was inactive.
Next, `C[C@@H](O)C#Cc1ccc2c(c1)O[C@@H](CN(C)C)[C@@H](C)CN([C@@H](C)CO)S2(=O)=O`: “inactive”.
For the molecule `CCc1ccc(NC(=O)CSc2nnc(-c3ccco3)o2)cc1`, the call was inactive.
In the case of `COc1ccc(C)cc1N(CC(=O)Nc1cccc(N(C)S(C)(=O)=O)c1)S(C)(=O)=O` it was “inactive”.
In the case of `C[C@@H]1CN([C@@H](C)CO)C(=O)c2cc(NC(=O)CCCN(C)C)ccc2O[C@@H]1CN(C)Cc1ccc(-c2ccccc2)cc1` it was “inactive”; in that of `C[C@@H]1CN([C@@H](C)CO)C(=O)c2cccc(NC(=O)Nc3ccc(C(F)(F)F)cc3)c2O[C@H]1CN(C)C(=O)Nc1cccc2ccccc12`, “inactive”.
Turning to `COc1cccc(-c2ccc3c(c2)[C@@H]2[C@@H](CCN2S(=O)(=O)c2cccc(OC)c2)[C@@H](CO)N3)c1`, the result was inactive.
In the case of `C[C@@H]1CN([C@H](C)CO)C(=O)c2cc(NC(=O)CCCN(C)C)ccc2O[C@@H]1CN(C)Cc1ccc(-c2ccccc2)cc1` it was “inactive”; in that of `CO[C@@H]1CN(C)C(=O)c2cc(NC(=O)Nc3ccc(Cl)c(Cl)c3)ccc2OC[C@H](C)NC[C@H]1C`, “inactive”; in that of `COc1cccc(-c2ccc3c(c2)[C@H]2[C@H](CCN2S(=O)(=O)c2cccc(OC)c2)[C@H](CO)N3)c1`, “inactive”.
Turning to `Cc1cc(C)c(S(=O)(=O)Nn2cnnc2)c(C)c1`, the call was inactive.
In the case of `CN1c2ccc(-c3ccccc3)cc2[C@@H]2[C@@H](CCN2C(=O)CN2CCOCC2)[C@H]1CO` it was “inactive”.
With `Cc1ccccc1S(=O)(=O)N1CC[C@H]2[C@H](CO)Nc3ccc(-c4ccc(C#N)cc4)cc3[C@H]21`, the result was inactive.
In the case of `CSc1ccccc1C(=O)C1CCCN(C(=O)CCc2cccnc2)C1` (stereo unspecified) it was “inactive”.
